Assay [1] is described as follows: small molecules captured by biotinylated probe aFSTL3 – biochemical, small-molecule microarray, fluorescence 635/667, stem cell growth factor project, primary screen (AID 1064).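 Also: measures binding of the biotinylated anti-FSTL3 antibody to printed compounds.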 To be noted: higher = more signal.
Assay [2] can be described thus: binders from COS7 lysate, DM2A8 probe, primary screen, torsin A project, cell lysate, small-molecule microarray, fluorescence 635/667 (AID 1065). As to conditions: higher = more signal, COS7 lysate expressing mutant human TOR1A.
A short description of assay [3]: small molecules captured by biotinylated probe aFGF2 – biochemical, small-molecule microarray, fluorescence 635/667, stem cell growth factor project, primary screen (AID 1067).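 Also: measures binding of biotinylated aFGF2 protein to printed compounds on slides; z-score merges feature fluorescence and signal-to-noise across triplicate slides.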 To be noted: higher = more signal.
Assay [4] can be described thus: small molecules captured by biotinylated probe aFGF10 – biochemical, small-molecule microarray, fluorescence 635/667, stem cell growth factor project, primary screen (AID 1071).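 Also: score merges 667 nm spot intensity and signal to noise from triplicate slides.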 As to conditions: higher = more signal.
Assay [5] deals with Neurogenic locus notch homolog protein 2 (Homo sapiens) (UniProt Q04721). The assay can be described thus: small molecules binding Notch2 protein – biochemical, small-molecule microarray, 635 nm fluorescence, stem cell growth factors, primary screen (AID 1073). To be noted: higher = more signal.
Neurogenic locus notch homolog protein 2 (Homo sapiens), sequence (Q04721 whole entry, looked up, canonical isoform): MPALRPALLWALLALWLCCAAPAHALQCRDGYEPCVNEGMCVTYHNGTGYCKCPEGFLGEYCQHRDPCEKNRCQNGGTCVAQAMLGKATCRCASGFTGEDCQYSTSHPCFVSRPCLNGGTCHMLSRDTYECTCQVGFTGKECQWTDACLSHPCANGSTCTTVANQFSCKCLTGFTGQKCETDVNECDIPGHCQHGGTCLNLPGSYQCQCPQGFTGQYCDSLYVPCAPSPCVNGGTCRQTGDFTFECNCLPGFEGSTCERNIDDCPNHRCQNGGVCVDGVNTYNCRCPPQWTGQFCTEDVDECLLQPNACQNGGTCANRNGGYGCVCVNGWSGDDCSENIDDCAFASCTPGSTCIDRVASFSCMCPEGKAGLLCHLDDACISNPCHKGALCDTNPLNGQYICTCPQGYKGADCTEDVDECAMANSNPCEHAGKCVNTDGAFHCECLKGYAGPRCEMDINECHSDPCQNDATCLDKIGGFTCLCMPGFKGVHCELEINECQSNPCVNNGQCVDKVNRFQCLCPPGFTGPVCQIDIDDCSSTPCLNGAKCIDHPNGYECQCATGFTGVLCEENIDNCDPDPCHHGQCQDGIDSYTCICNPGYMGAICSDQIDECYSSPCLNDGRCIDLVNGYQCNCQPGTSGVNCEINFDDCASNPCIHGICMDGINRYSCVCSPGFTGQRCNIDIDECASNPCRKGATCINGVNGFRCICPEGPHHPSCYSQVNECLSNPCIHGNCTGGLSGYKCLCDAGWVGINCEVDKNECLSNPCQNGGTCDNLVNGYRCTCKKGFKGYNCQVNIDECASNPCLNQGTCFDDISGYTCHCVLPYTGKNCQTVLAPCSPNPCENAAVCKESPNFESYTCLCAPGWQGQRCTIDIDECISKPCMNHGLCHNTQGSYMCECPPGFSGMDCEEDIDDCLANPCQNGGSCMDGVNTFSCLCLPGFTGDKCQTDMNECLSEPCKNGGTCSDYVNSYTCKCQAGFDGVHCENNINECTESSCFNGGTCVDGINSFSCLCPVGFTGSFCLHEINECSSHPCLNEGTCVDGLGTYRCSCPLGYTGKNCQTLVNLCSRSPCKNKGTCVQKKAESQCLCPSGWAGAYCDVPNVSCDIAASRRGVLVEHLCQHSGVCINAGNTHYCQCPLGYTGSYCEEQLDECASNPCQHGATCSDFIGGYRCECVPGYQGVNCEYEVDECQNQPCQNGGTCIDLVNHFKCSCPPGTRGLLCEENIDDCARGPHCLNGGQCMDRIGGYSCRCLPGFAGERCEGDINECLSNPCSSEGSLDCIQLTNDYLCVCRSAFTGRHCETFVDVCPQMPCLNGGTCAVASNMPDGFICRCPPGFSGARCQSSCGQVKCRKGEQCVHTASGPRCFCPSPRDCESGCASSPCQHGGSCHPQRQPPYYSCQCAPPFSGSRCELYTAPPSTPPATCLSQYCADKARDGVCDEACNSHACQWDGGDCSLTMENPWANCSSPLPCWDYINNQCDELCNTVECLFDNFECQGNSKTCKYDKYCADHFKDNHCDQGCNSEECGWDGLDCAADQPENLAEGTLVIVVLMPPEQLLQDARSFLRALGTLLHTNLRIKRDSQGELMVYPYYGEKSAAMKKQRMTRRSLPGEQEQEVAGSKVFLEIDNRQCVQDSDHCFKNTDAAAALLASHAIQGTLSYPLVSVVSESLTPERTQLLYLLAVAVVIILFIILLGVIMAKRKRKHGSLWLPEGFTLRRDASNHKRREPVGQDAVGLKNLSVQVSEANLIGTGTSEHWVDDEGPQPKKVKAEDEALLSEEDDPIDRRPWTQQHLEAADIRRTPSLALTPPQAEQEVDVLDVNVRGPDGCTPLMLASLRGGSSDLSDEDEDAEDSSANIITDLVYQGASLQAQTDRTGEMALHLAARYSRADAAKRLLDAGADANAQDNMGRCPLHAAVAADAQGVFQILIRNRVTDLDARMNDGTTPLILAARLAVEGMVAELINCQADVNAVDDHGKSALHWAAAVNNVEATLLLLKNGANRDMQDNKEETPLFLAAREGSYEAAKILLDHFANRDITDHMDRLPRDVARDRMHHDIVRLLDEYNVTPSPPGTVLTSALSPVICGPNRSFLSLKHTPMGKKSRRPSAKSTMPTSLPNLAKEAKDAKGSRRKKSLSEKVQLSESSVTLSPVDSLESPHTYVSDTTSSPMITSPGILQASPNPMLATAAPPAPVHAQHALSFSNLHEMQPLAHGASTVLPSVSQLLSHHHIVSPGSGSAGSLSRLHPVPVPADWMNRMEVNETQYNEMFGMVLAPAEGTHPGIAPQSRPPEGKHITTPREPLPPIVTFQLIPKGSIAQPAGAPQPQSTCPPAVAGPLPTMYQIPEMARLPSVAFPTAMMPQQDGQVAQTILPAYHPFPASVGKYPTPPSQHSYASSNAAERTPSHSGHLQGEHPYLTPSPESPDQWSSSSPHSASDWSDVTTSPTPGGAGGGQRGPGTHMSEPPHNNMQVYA
Assay [6] concerns the target Pro-neuregulin-1, membrane-bound isoform (Homo sapiens) (UniProt Q02297). The assay can be described thus: small molecules binding neuregulin-1 protein – biochemical, small-molecule microarray, fluorescence 635/667, psychiatric disease protein project, primary screen (AID 1075).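 Also: score combines 667 nm spot fluorescence with signal to noise.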 To be noted: NRG1 binding, 635 nm fluorescence, higher = more signal.
Assay [7] deals with Neuregulin-1 EGF-like domain. The experiment in a line: small molecules binding NRG1 EGF domain – biochemical, small-molecule microarray, 635 nm fluorescence, primary screen (AID 1081).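 Also: binding of the protein to compounds printed on small-molecule microarray slides.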 To be noted: higher = more signal.
Assay [8] in a line: FRG1 expression reporter modulators in myotubes – cell-based, C2C12 myotubes, firefly/Renilla luciferase, luminescence, FRG1 inhibition for FSHD, primary screen (AID 1084). As to conditions: FRG1 promoter luciferase, higher = more signal, called active from +8 up or from −8 down.
A short description of assay [9]: small molecules captured by biotinylated probe aFST – biochemical, small-molecule microarray, fluorescence 635/667, stem cell growth factor project, primary screen (AID 1086).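 Also: score merges 667 nm fluorescence with signal-to-noise of each printed compound spot.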 As to conditions: higher = more signal.
Assay [10] can be described thus: binders of probe aHhip on microarray, primary screen, stem cell growth factor project, biochemical, small-molecule microarray, fluorescence 635/667 (AID 1087).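 Also: score merges spot fluorescence at 667nm with spot signal to noise ratio.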 To be noted: higher = more signal.
Assay [11] has as its system PRMT1 (protein arginine N-methyltransferase 1). The experiment in a line: small molecules binding arginine methyltransferase PRMT1 – biochemical, small-molecule microarray, 635 nm fluorescence, primary screen (AID 1088).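 Also: binding of Prmt1 protein to compounds spotted on small-molecule microarray slides.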 To be noted: higher = more signal.
A short description of assay [12]: growth effects on S. cerevisiae YJM789 – YJM789 clinical isolate, OD600, 24 h, basal, primary screen (AID 1089).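 Also: growth of clinical yeast isolate S. cerevisiae YJM 789 seeded 1000 cells per well; test concentration not given here.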 To be noted: higher = more signal, called active from +8 up or from −8 down.
The nature of assay [13]: S. pombe growth modifiers, basal conditions – strain 972, OD600, 24 h, no modulator, primary screen (AID 1090).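 Also: basal condition with compound alone and no growth modifier present; test concentration not given here.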 To be noted: S. pombe 972 growth, higher = more signal, called active from +8 up or from −8 down.
Assay [14] can be described thus: budding yeast growth modifiers under rapamycin – strain BY4716, OD600, 96 h, primary screen (AID 1091). Also: test concentration not given here. To be noted: S. cerevisiae BY4716 + rapamycin, higher = more signal, called active from +8 up or from −8 down.
In assay [15] the target is Torsin-1A-interacting protein 2 (Homo sapiens) (UniProt Q8NFQ8). The experiment in a line: small molecules binding lysate-expressed LULL1 – cell lysate, human LULL1 lysate, 635/667 nm fluorescence, primary screen (AID 1092).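 Also: probe is lysate of COS7 cells overexpressing human LULL1; score merges per-feature 667 nm fluorescence with signal-to-noise.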 As to conditions: small-molecule microarray, hLULL1 lysate binding, 635 nm fluorescence; higher = more signal.
Torsin-1A-interacting protein 2 (Homo sapiens), sequence (Q8NFQ8 whole entry, looked up): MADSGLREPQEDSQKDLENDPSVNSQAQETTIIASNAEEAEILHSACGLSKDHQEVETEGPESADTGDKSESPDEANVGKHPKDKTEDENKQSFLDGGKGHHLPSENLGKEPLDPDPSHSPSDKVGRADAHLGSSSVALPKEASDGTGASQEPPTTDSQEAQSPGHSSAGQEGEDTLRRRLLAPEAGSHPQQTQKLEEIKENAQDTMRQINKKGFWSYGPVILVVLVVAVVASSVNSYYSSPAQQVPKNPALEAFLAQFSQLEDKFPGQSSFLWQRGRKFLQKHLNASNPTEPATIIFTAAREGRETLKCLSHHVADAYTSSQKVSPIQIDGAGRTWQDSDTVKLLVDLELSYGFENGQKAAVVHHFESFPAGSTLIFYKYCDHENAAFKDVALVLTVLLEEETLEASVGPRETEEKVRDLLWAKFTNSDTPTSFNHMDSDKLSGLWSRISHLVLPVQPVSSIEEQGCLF
Assay [16] can be described thus: optical density change of DRC41 E. coli – strain DRC41, OD650, 24 h, E. coli filamentation project, primary screen (AID 1093).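 Also: MC1000 strain lacking acrAB efflux and sulA so SOS filamentation is blocked; test concentration not given here.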 As to conditions: E. coli DRC41 growth, higher = more signal, called active from +8 up or from −8 down.
Assay [17] is described as follows: probe aLefty2 binding to arrayed compounds – biochemical, biotinylated probe, 635/667 nm fluorescence, primary screen (AID 1094).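 Also: score merges spot fluorescence near 667 nm with spot signal-to-noise ratio.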 To be noted: small-molecule microarray, higher = more signal.
In assay [18] the test system is Noggin (protein binding on small-molecule microarray). The experiment in a line: small molecules binding Noggin protein – biochemical, 635/667 nm fluorescence, primary screen (AID 1095).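 Also: score merges 667 nm feature fluorescence with signal to noise over triplicate slides.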 To be noted: 635 nm fluorescence, higher = more signal.
Assay [19] has as its target Neurogenic locus notch homolog protein 3 (Homo sapiens) (UniProt Q9UM47). The experiment in a line: small molecules binding NOTCH3 protein – biochemical, 635/667 nm fluorescence, primary screen (AID 1096). As to conditions: small-molecule microarray, 635 nm fluorescence, higher = more signal.
Assay [20] can be described thus: probe aEGFR binding to arrayed compounds – biochemical, biotinylated probe, 635/667 nm fluorescence, primary screen (AID 1097).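 Also: probe is a biotinylated anti-EGFR antibody binding compounds printed on slides; score combines fluorescence near 667 nm and signal to noise of each spot.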 As to conditions: small-molecule microarray, higher = more signal.

The source made the active and inactive calls.

Pro-neuregulin-1, membrane-bound isoform (Homo sapiens), sequence (Q02297 whole entry, looked up, the tested form may be a part, canonical isoform): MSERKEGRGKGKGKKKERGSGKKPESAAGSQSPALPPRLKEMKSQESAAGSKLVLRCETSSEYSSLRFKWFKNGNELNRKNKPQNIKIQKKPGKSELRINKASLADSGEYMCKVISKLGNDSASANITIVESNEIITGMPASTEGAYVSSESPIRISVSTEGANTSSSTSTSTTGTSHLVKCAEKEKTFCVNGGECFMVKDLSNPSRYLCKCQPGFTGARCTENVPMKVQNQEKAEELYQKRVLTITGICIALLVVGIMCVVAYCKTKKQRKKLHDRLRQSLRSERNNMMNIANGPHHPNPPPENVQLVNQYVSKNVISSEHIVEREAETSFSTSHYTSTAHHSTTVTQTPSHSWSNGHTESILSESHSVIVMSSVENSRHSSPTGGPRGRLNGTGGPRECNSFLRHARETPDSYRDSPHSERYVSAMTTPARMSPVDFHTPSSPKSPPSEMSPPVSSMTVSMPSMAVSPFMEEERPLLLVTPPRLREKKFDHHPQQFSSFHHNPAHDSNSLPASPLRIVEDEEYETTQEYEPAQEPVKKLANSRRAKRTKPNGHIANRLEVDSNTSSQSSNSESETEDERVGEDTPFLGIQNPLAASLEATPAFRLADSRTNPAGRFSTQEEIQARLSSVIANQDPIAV

As for `CN1C(=O)C2C=CC(C(O)c3ccccn3)N(Nc3ccccc3)C2C1=O` (stereo not given), the composite z-score in [1] was -0.0437; in assay [2], 1.11; in assay [3], -0.0985; in [4], 0.479; in assay [5] it was 0.766; in assay [6], 0.838. In addition, the composite z-score in assay [7] turned out to be 0.684; in assay [9], 0.113; in [10] it was 0.176; in [11], 0.949; in assay [15], 0.68; in assay [17], 0.0524. Further, the composite z-score in assay [18] is 0.021; in assay [19] it was 0.186; in assay [20], -0.0746. Further, the z-score in assay [8] is 0.595 (inactive); in assay [12] it was 0.826 (inactive); in assay [13] it was 0.632 (inactive); in assay [14], 1.23 (inactive); in [16], -0.324 (inactive).

As for `COc1ccc(C(=O)Nc2cccc(CN3C(=O)[C@]4(O[C@H](CC(=O)N5CCC[C@H]5CO)[C@@H]([Si](C)(C)c5ccc(OC)cc5)[C@@H]4C)c4ccccc43)c2)cc1`, the composite z-score is -0.0422 in [1]; 0.717 in assay [2]; 0.0257 in [3]; 0.394 in [4]; 0.135 in assay [5]; 0.847 in assay [6]. In addition, the composite z-score is 1.12 in [7]; 0.156 in assay [9]; -0.253 in [10]; 1.38 in assay [11]; 2.34 in assay [15]; -0.181 in assay [17]. In addition, the values for the composite z-score in assay [18], in [19] and in assay [20] were 0.467, 0.869 and -0.157, respectively. Further, the z-score in assay [8] is -1.22 (inactive); in assay [12], -0.979 (inactive); in assay [13] it was -0.22 (inactive); in assay [14], -0.378 (inactive); in assay [16], 0.44 (inactive).

On to `CC1=C2[C@@H](CCc3ccccc3)OB(O)C[C@@H]2n2c(=O)n(-c3ccccc3)c(=O)n2C1`, for which the composite z-score in assay [1] was -0.388; in assay [2], -0.214; in assay [3], -0.132; in [4], 0.203; in assay [5] it was 0.889; in assay [6], 0.537. The composite z-score is 1.04 in assay [7]; 0.156 in assay [9]; -0.34 in [10]; 1.02 in [11]; 0.902 in assay [15]; -0.179 in assay [17]. Moreover, the results for the composite z-score in assay [18], in [19] and in assay [20] were 0.416, 0.666 and -0.111, respectively. The z-score is -2.85 (inactive) in [8]; -0.237 (inactive) in assay [12]; -1.51 (inactive) in [13]; -0.535 (inactive) in assay [14]; -0.296 (inactive) in assay [16].

In the case of `[N-]=[N+]=NCc1ccccc1[C@@H]1OC(c2ccc(OCCCO)cc2)=N[C@]1(Cc1ccccc1N=[N+]=[N-])C(=O)NCc1ccccc1`, the composite z-score in assay [1] is -0.253; in assay [2], 0.485; in assay [3], -0.0287; in [4], 0.272; in assay [5] it was 1.15; in assay [6], 0.612. The composite z-score in [7] was 1.05; in assay [9], 0.221; in [10], -0.113; in assay [11], 1.55; in assay [15], 2.45; in assay [17], 0.139. The composite z-score in [18] was found to be 0.646; in [19], 1.13; in [20] it was 0.123. The z-score in [8] is -1.66 (inactive); in assay [12], 1.1 (inactive); in [13], 1.44 (inactive); in [14] it was 8.41 (active); in [16], -0.911 (inactive).

Turning to `COCCOC(=O)N1C(=O)[C@@]2(c3cc(C#CC4=CCCCC4)ccc31)[C@H](C(=O)NC[C@H](O)c1ccccc1)[C@H]1C(=O)O[C@H](c3ccccc3)[C@H](c3ccccc3)N1[C@@H]2c1ccc(O)cc1`, the composite z-score in [1] is -0.377; in assay [2] it was 0.189; in [3] it was -0.105; in assay [4] it was 0.797; in assay [5], 1.23; in assay [6] it was 0.996. In addition, the composite z-score is 1.19 in assay [7]; 0.353 in assay [9]; -0.0296 in assay [10]; 1.54 in assay [11]; 2.08 in assay [15]; 0.0723 in assay [17]. For the same compound, the composite z-score in assay [18] stood at 0.829; in [19] it was 1.06; in [20], 0.0937. In addition, the z-score in assay [8] was 0.591 (inactive); in assay [12] it was 1 (inactive); in assay [13], 0.0198 (inactive); in [14] it was 1.83 (inactive); in assay [16] it was 2.13 (inactive).

For the origin of these results see PubChem BioAssay.
